{"source": "PubChem BioAssay AID1159571", "about": "(Broad Institute, 2015)", "note": "Entries with a potency or affinity are not part of this list. Active and inactive are the calls of the source. How the calls were made is not given here.", "data": [{"assay": "growth inhibition of PfATP4-mutant resistant parasites – NITD609-resistant line, SYBR Green, dry powder, dose response (AID 1159571)", "settings": "P. falciparum ATP4 D1247Y mutant growth; series mostly up to 19.5 µM", "values": [{"smiles": "O=C(NC[C@@H]1CC[C@H]2[C@H](CN2Cc2cc(-c3ccccc3)on2)O1)c1ccc2c(c1)OCO2", "outcome": "inactive"}, {"smiles": "COc1cccc(C#Cc2ccc([C@H]3[C@@H](CO)N(C(=O)c4ccccn4)[C@H]3C#N)cc2)c1", "outcome": "inactive"}, {"smiles": "COc1ccc(S(=O)(=O)Nc2ccc3c(c2)CC(=O)N([C@@H](C)CO)C[C@H](C)[C@H](CN(C)S(=O)(=O)c2ccc(OC)cc2)O3)cc1", "outcome": "inactive"}, {"smiles": "Cc1ccccc1-c1ccccc1[C@H]1[C@@H](C#N)N(C(=O)c2ccccc2)[C@@H]1CO", "outcome": "inactive"}, {"smiles": "C[C@@H]1CN([C@H](C)CO)C(=O)c2cccc(NC(=O)c3ccc(-c4nccs4)cc3)c2O[C@H]1CN(C)Cc1ccc(C(F)(F)F)cc1", "outcome": "inactive"}]}]}
